In the library only some 2.8% were active in any assay of this set; here they are far more common.
Six1-Eya2 blk = inhibitors of human Six1/Eya2 interaction; activity change, % (concentration not given with the values); AlphaScreen GST-Six1/His-Eya2 binding, biochemical; stronger effect = lower value; 360,000 tested, 0.56% active; AID 651725; in the data active = activity change below about -65%; inconclusive = mostly about -30% to -63%; note: % is set by controls: 0 for no effect and ±100 for the full control effect
Target sequence (O00167 whole entry, looked up): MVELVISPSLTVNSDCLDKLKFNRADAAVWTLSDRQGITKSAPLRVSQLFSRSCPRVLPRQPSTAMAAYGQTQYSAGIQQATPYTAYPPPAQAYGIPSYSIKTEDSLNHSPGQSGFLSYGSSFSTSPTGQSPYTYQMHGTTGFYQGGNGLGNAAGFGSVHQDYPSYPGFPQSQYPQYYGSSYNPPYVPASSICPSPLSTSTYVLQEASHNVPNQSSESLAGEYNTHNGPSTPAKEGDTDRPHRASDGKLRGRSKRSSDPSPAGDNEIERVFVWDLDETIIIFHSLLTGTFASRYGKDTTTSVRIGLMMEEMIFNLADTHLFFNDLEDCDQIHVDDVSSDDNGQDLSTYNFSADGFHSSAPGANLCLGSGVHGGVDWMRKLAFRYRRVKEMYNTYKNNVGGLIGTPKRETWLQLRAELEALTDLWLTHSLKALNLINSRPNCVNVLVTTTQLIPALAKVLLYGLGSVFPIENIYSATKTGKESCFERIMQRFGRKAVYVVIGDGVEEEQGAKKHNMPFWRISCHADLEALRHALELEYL
Target sequence (Q15475 whole entry, looked up): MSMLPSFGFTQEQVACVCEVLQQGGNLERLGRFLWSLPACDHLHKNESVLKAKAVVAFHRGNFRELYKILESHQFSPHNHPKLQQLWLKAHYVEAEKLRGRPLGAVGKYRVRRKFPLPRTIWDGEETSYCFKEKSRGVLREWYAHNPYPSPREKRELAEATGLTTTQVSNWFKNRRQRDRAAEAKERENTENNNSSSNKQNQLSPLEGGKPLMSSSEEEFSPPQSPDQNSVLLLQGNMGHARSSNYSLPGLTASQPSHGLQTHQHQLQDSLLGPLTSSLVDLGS
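Six1/Eya2 binding was read as AlphaScreen signal after compounds were pinned into GST-Six1 plus His-tagged Eya2 (5X stock 250/500 nM) in pH 8.0 Tris/NaCl/TCEP buffer, beads added, then incubated 1 h, 37 C, dark.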
ATXN2 expr inh = inhibitors of ATXN2 expression; HEK-293 ATXN2-luciferase reporter, luminescence, 24 h; Potency, µM (highest dose often 57 µM), for the others: top-dose activity change, negative = inhibition, actives largely listed as inhibitors; 360,000 tested, 0.72% active; note: potency is the fitted concentration of half-maximal effect; % is set by controls: 0 for no effect and ±100 for the full control effect; nearly all actives have a fitted effect of over 55% in size
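qHTS (up to 57 uM final) was run with 24 h compound exposure of reporter cells at 37 °C. Each well was multiplexed: SteadyGlo luminescence measured ATXN2-luciferase expression after a fluorogenic Gly-Phe-AFC viability readout (25 uM final).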
ATXN viability = reduces viability in counter-screen for ATXN expression inhibitors | S2 cells (HEK-293 line with an ATXN2-luciferase reporter) viability, CellTiter-Fluor protease fluorescence, 24 h | Potency, µM (doses to about 56.7 µM), usual class: cytotoxic | 400,000 tested, 0.49% active | AID 651635; note: potency is the fitted concentration of half-maximal effect; nearly all actives have a fitted effect of over 40% in size
HepG2 tox = counter-screen for TGF-b inhibitors: cytotoxicity in HepG2 cells. Potency, µM (series often up to 46.1 µM), for inactives: at the top dose activity change, negative = cytotoxicity, actives largely listed as cytotoxic. HepG2 CAGA-GFP viability, ATP luminescence, 18 h. AID 588856. 410,000 tested, 0.76% active; note: potency is the fitted concentration of half-maximal effect
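HepG2 CAGA-GFP cells (1000/well, DMEM with 1% FBS) received compound, then TGF-beta at 500 pg/mL final, and were incubated 18 hours at 37 degrees C. Viability was read by CellTiter-Glo luminescence. Media-only wells were set as complete cell-killing and DMSO as no toxicity.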
CtBP-E1A blk = inhibitors of CtBP/E1A interaction | AlphaScreen GST-E1A/His-CtBP binding, 1536-well; stronger effect = lower value | activity change, % (test concentration not listed) | 340,000 tested, 0.49% active | AID 651724; in the data active = activity change below about -65%; inconclusive = mostly about -30% to -63%; note: % is set by controls: 0 for no effect and ±100 for the full control effect
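Homogeneous bead-based format: GST-tagged E1A captured on glutathione donor beads, His-tagged CtBP on nickel acceptor beads; compounds precede bead addition by 2 h at 37 °C.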
TGFb SMAD3 inh = blocks TGF-b signaling | AID 588855 | HepG2 CAGA-GFP TGF-b/SMAD3 reporter, GFP fluorescence, 18 h; TGF-beta stimulated, 500 pg/mL final | Potency, µM (titrated, usually from 46.1 µM), for the others: top-dose activity, negative = inhibition, most hits filed as inhibitors | 410,000 tested, 1.2% active; note: potency is the fitted concentration of half-maximal effect; % is set by controls: 0 for no effect and ±100 for the full control effect; nearly all actives have a fitted effect of over 65% in size
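Inhibition was scored as loss of TGF-beta-induced (500 pg/mL final, 18 hours, 37 degrees C) GFP in HEPG2 cells carrying a CAGA-GFP reporter, in DMEM with 1% FBS. Well GFP was summed per cell; Activity was normalised to unstimulated and stimulated DMSO wells, then concentration-response fitting.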
Starred values were filed as active, the others as inactive; i = inactive; ? = inconclusive; . = not tested or not shown. Unless noted, calls come from the whole dose curve; as a rule, active = well fitted curve in the direction sought with a large enough effect; inconclusive = small, poorly fitted or top-dose-only effect, or another doubt; inactive = no such curve, though single readings can be large; an effect the other way counts as inactive or inconclusive.

SMILES	Six1-Eya2 blk	ATXN2 expr inh	ATXN viability	HepG2 tox	CtBP-E1A blk	TGFb SMAD3 inh
C[C@@H]1CC=C[C@H]2[C@H]1C(=O)N(Cc1ccccc1)[C@H]2c1ccc(C(F)(F)F)cc1	1	-17%	i	-22%	-11	22µM*
Cc1nn(CC(=O)NCc2ccco2)c(=O)c2nn(-c3ccccc3)c(C)c12	.	-2%	i	-15%	.	-4%
OCCN(CCCn1c(C(F)(F)F)nc2ccccc21)c1nc(CN2CCCCC2)cs1	2	8%	i	0%	4	-26%
CC/C=C(\C(=O)N[C@@H]1C(=O)N2C(C(=O)OCOC(=O)C(C)(C)C)=C(COC(N)=O)CS[C@H]12)c1csc(N)n1	.	-1%	i	.	.	.
CCc1cccc(NS(=O)(=O)c2ccc3c(c2)CC(C)N3C(=O)C2CC2)c1 (configuration not stated)	.	-39%	?	-29%	.	7.1µM*
C=C1CC(Cn2cc(Br)c(=O)[nH]c2=O)(c2ccc(-c3ccccc3)cc2)OC1=O (configuration not stated)	-14	28µM*	?	7.1µM*	0	4.5µM*
C=C1C=C(C)n2ncc(C(=O)Nc3cccc4cnccc34)c2N1	.	.	.	-3%	.	19%
O=c1c(-c2c(O)cc(O)c3c(=O)cc(-c4ccc(O)cc4)oc23)c(-c2ccc(O)cc2)oc2cc(O)cc(O)c12	-68*	-5%	i	-11%	-16	-3%
Cc1ccc(-c2csc(=Nc3ccccc3)n2CCCO)cc1	.	?	?	-68%	.	7.1µM*
COC(=O)c1c(OCc2cccnc2)cc(=O)n2c1CCN(C(=O)c1cccc(N(C)C)c1)CC2	.	.	i	.	.	.
O=C(O)c1ccc(-c2cccc([N+](=O)[O-])c2)o1	-3	7%	i	1%	1	4%
O=C(/C=C/c1ccccc1Cl)c1ccccc(=O)c1O	-20	25µM*	?	-32%	5	?
COc1ccc(OC)c(CCNC(=O)c2cc3c(-c4ccccc4F)nn(C)c3s2)c1	.	25µM*	?	-41%	.	?
O=c1c2ccccc2sn1-c1ccccc1	-1	?	.	-60%	-4	16µM*
Cc1ccccc1C(=O)N1CC(=O)Nc2ccc(Cl)cc2C1c1ccccc1 (configuration not stated)	.	-19%	?	32%	.	84%
Cc1ccc2[nH]c3nc(N/N=C/c4cccc(O)c4)nnc3c2c1	0	-2%	i	-2%	-5	12%
Nc1cccnc1S(=O)(=O)c1cccc(C(F)(F)F)c1	1	1%	i	9%	5	19%
O=C(NCCN1CCCCC1)c1ccc(Cn2c(SCc3ccc(F)cc3)nc3cccnc32)cc1	.	.	.	-54%	.	-28%
CC(C)(C)n1ncc2c(=O)n(Cc3c(F)cc(Cl)cc3F)cnc21	.	.	.	-18%	.	-15%
Cc1cccc(/C=N/NC(=O)c2ccc(NC(=O)c3ccc(Cl)cc3)cc2)n1	-21	-23%	i	-69%	-5	13µM*
NC(=O)c1nn(-c2cccc(Cl)c2)c(=O)cc1O	3	2%	i	0%	6	-16%
CC1=CC(C)(C)Nc2ccc(OC(=O)CCN3C(=O)c4ccccc4C3=O)cc21	-3	25µM*	.	-72%	3	?
CC(=O)C(=Nc1ccccc1Cl)NNc1ccc(Cl)cc1	-73*	-15%	i	2%	?	-13%

Bioassay records from PubChem BioAssay.
